Measurements taken from PubChem BioAssay AID1420 (Emory University Molecular Libraries Screening Center, 2008).
Screen size: about 1,100 compounds; about 65 (6%) were called active. The rule behind the calls is not given here. Not all results are given here. Measured potencies and affinities stand elsewhere.

These compounds were tested against Calpain-2 catalytic subunit (Sus scrofa) (UniProt P43367) (assay: pig calpain II inhibitor potency, dose response, biochemical, fluorogenic peptide substrate (AID 1420)). Conditions: purified calpain II, 30 min; series mostly up to 50 µM; percent of control activity: at the top concentration.
Calpain-2 catalytic subunit (Sus scrofa), sequence (P43367 whole entry, looked up): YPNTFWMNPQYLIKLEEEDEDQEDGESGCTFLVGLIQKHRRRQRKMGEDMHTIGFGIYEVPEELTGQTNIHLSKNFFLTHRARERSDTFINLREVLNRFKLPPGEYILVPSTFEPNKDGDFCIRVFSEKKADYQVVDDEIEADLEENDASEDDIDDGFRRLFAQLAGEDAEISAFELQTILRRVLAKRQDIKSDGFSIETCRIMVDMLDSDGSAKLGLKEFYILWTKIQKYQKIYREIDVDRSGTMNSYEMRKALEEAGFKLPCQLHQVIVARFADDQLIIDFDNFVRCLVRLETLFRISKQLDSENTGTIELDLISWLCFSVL

Percent of control activity, inactive:
O=C(NNC(=O)c1cc(OCC(F)(F)F)ccc1OCC(F)(F)F)c1cccc(C(F)(F)F)c1 119%
CN(C)c1cccc(C(=O)OCC(=O)Nc2ccccc2Cl)c1 126%
CCOC(=O)C(C)Oc1ccc(OCc2ccccc2)cc1 (stereo not drawn) 106%
